Assay results published in paper PMC5540273 (PLoS ONE, 2017).

Experiments:
Conditions in all cases: concentration: 1 μM, replicates: in singlicate; n = 1
[1] = tested on: LCK
[2] = tested on: LIMK1
[3] = tested on: LIMK2
[4] = tested on: T1, LKB1
T1 construct: gene STK11

[5] = tested on: T2, LOK
T2 construct: gene STK10

[6] = tested on: LRRK2
[7] = tested on: LTK
[8] = tested on: LYN
[9] = tested on: T3, LZK
T3 construct: gene MAP3K13

[10] = tested on: MAK
[11] = tested on: MAP3K15
[12] = tested on: MAP3K1
[13] = tested on: MAP3K2
[14] = tested on: MAP3K3
[15] = tested on: MAP3K4
[16] = tested on: MAP4K2
[17] = tested on: MAP4K3
[18] = tested on: MAP4K4
[19] = tested on: MAP4K5
[20] = tested on: MAPKAPK2
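Further: KINOMEscan kinase panel screen.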

SMILES	%Inh [1] [%]	%Inh [2] [%]	%Inh [3] [%]	%Inh [4] [%]	%Inh [5] [%]	%Inh [6] [%]	%Inh [7] [%]	%Inh [8] [%]	%Inh [9] [%]	%Inh [10] [%]	%Inh [11] [%]	%Inh [12] [%]	%Inh [13] [%]	%Inh [14] [%]	%Inh [15] [%]	%Inh [16] [%]	%Inh [17] [%]	%Inh [18] [%]	%Inh [19] [%]	%Inh [20] [%]
CCS(=O)(=O)c1ccc(OC)c(Nc2nccc(-c3c(-c4cccc(NC(=O)c5c(F)cccc5F)c4)nn4ncccc34)n2)c1 [GSK326180]	56	23	3	0	92.1	0	19	30	0	15	0	10	6	0	7	0	22	3	0	34
Cn1cc(-c2[nH]c3cc(NC(=O)[C@H](N)C4CCCCC4)cc4c3c2C=NNC4=O)cn1	90.7	90.6	96.6	94.3	17	56	0	76	0	0	52	35	98.3	94.8	9	97.3	86	48	52	0
c1ccc(Oc2ccc(Nc3ccnc4cc(-c5ccc(CNCCN6CCOCC6)o5)ccc34)cc2)nc1 [GW567145]	78	0	0	20	30	20	0	28	32	0	0	9	1	0	0	0	0	9	56	0
Nc1ncc(-c2ccc3nccc(-c4ccncc4)c3c2)cc1S(=O)(=O)N1CCOCC1 [GSK1627798]	20	0	0	0	0	0	0	0	0	22	0	7	19	0	9	0	0	0	3	14
COc1ccc(CNC(=O)NC2CCN(c3ccnc(Nc4ccc(F)cc4)n3)CC2)cc1 [GSK1379788]	8	0	0	4	0	0	1	0	25	24	0	4	0	0	0	0	0	2	0	1
COc1cc(Nc2nccc(-c3c(-c4cccc(NC(=O)c5c(F)cccc5F)c4)nn4ncccc34)n2)cc(OC)c1OC [GSK327238]	99.8	42	8	0	99.3	0	61	99.3	0	12	0	11	95.4	92.9	88	12	83	67	98.8	7
Cl.NC(=O)c1cccc(Nc2nccc(Nc3ccc(Oc4c(Cl)cccc4Cl)c(Cl)c3)n2)c1 [GW659009]	54	12	0	0	49	17	80	34	0	27	18	0	0	3	0	10	0	0	0	0
Clc1ccc(-c2nn3ncccc3c2-c2ccnc(Nc3ccc4c(c3)OCCO4)n2)cc1 [GW829116]	83	0	0	0	71	0	19	27	0	0	0	0	7	2	0	0	0	12	0	0
CNC(=O)c1ccccc1Nc1nc(Nc2ccc(N3CCOCC3)cc2)ncc1Cl.Cl [GSK1576028]	99.6	46	30	51	96.4	92.7	100	92.6	89	11	36	22	99.5	99.4	90.1	93.5	98.9	28	81	0
COc1cc(Nc2nccc(-c3c(-c4cccc(NC(=O)c5c(F)cccc5F)c4)nn4ccccc34)n2)cc(OC)c1OC [GSK323521]	23	2	12	0	85	0	26	28	0	9	0	27	56	20	65	37	71	0	70	24
c1ccc(-c2cnc3nccnn23)cc1 [AH20685]	11	19	0	0	0	5	0	64	0	33	0	0	0	0	21	0	0	0	0	0
COc1ccc(Nc2nccc(N3CCC(NC(=O)Nc4cccc(OC)c4)C3)n2)cc1 (centres unmarked) [GSK1379742]	13	4	0	0	0	14	0	0	0	17	0	0	0	0	23	0	5	0	0	9
Cc1ccc(S(=O)(=O)Nc2ccc(Nc3nccc(Nc4cccc5[nH]ncc45)n3)cc2)cc1 [GSK581271]	39	13	0	0	0	23	10	0	0	12	0	5	3	0	7	0	34	0	0	0
O=C(Nc1n[nH]c2nc(-c3ccc(O)cc3)ccc12)C1CC1 [SB-710363]	24	2	0	9	27	0	58	23	0	90.7	32	10	13	30	0	41	0	53	0	0
C[C@@H]1CC[C@@H](C(=O)Nc2ccccc2)CN1c1cc(-c2ccc3c(N)n[nH]c3c2)nc(N)n1 [GSK2286062]	2	0	3	20	0	0	0	0	0	22	46	0	16	0	4	3	0	0	0	0
Cc1cccc(Nc2nc(N[C@H]3CCNC3)ncc2C(N)=O)c1.Cl [GSK2197149]	40	0	0	8	0	56	0	26	0	11	0	0	88	60	45	88	40	73	33	0
Cl.Cl.NCC(NC(=O)c1cc(-c2ccccc2)c(-c2ccnc3[nH]ccc23)s1)c1ccccc1 (centres unmarked) [GSK1321561]	87	0	0	0	0	0	21	66	0	23	0	22	27	0	0	64	0	98	24	0
NCCCC(NC(=O)c1cc(Br)c(-c2ccnc3[nH]ccc23)s1)c1ccccc1.O=C(O)C(F)(F)F.O=C(O)C(F)(F)F (centres unmarked) [GSK1287544]	9	6	6	0	0	42	0	0	0	34	23	9	24	0	9	31	4	17	2	0
COC(=O)Nc1nc2cc(Oc3ccc(NC(=O)Nc4cc(C(F)(F)F)ccc4F)cn3)ccc2[nH]1.Cl.Cl [GW681170]	92.9	0	0	11	99.8	22	47	36	21	0	0	11	0	0	9	0	3	3	0	0
